Data published in PubChem BioAssay (Tox21).
Results filed as inconclusive are left out. The source made the active and inactive calls. Unless noted, calls come from the whole dose curve; as a rule, active = well fitted curve in the direction sought with a large enough effect in the repeat runs; inconclusive = weak or mixed curves; inactive = no such curve, though single readings can be large; an effect the other way counts as inactive or inconclusive.

Tests used:
[1] = qHTS assay to identify small molecule agonists of the peroxisome proliferator-activated receptor delta (PPARd) signaling pathway - cell viability counter screen (AID 743211); note: nearly all actives have a fitted effect of over 55% in size
Procedure, shortened: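 Viability was measured as CellTiter-Glo luminescence (30 min, room temperature) in the same wells as the beta-lactamase readout. GeneBLAzer PPARd UAS-bla HEK293H cells received compound after 5 h plating and were incubated 17 h at 37 C.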

[2] = target: Peroxisome proliferator-activated receptor delta (Homo sapiens) (UniProt Q03181); assay: qHTS assay to identify small molecule agonists of the peroxisome proliferator-activated receptor delta (PPARd) signaling pathway (AID 743212; calls by dose curve)
Procedure, shortened: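 GeneBLAzer PPARd UAS-bla HEK293H cells (beta-lactamase reporter under UAS control), plated and rested 5 h at 37 C, then exposed to compounds in DMSO at 37 C; LiveBLAzer B/G FRET substrate added, 2 h room temperature, fluorescence read.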

[3] = qHTS assay to identify small molecule antagonists of the peroxisome proliferator-activated receptor delta (PPARd) signaling pathway - cell viability counter screen (AID 743213); note: nearly all actives have a fitted effect of over 50% in size
Procedure, shortened: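 PPARd-bla HEK293H cells (3000/well) got compound plus 300 nM L165041 agonist for 17 h at 37 C. Viability in the same wells came from CellTiter-Glo luminescence after 30 min at room temperature.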

[4] = target: Peroxisome proliferator-activated receptor delta (Homo sapiens) (UniProt Q03181); assay: qHTS assay to identify small molecule antagonists of the peroxisome proliferator-activated receptor delta (PPARd) signaling pathway (AID 743215; active = well fitted inhibition curve with a large enough effect in the signal ratio in the repeat runs, not every such curve was filed as active; the % refers to the signal ratio;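 note: cells stimulated with agonist L165041 at 300 nM final during compound exposure; series mostly up to about 62 µM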)
Procedure, shortened: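 PPARd-bla HEK293H cells (UAS-bla reporter) preincubated 5 h, then given compound plus 300 nM final L165041 agonist for 17 h at 37 C. Beta-lactamase activity read by LiveBLAzer B/G FRET substrate fluorescence after 2 h at room temperature.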

[5] = target: Bile acid receptor (Homo sapiens) (UniProt Q96RI1); assay: qHTS assay to identify small molecule antagonists of the farnesoid-X-receptor (FXR) signaling pathway (AID 743217; active = well fitted inhibition curve with a large enough effect in the signal ratio in the repeat runs, not every such curve was filed as active; the % refers to the signal ratio)
Procedure, shortened: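 FXR-UAS-bla HEK 293T cells (beta-lactamase reporter) given compound plus chenodeoxycholic acid (50 uM final), 16 h at 37C. LiveBLAzer B/G FRET substrate added for 2 h at room temperature; fluorescence read.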

[6] = target: Bile acid receptor (Homo sapiens) (UniProt Q96RI1); assay: qHTS assay to identify small molecule agonists of the farnesoid-X-receptor (FXR) signaling pathway (AID 743220; active = well fitted activation curve with a large enough effect in the signal ratio in the repeat runs, not every such curve was filed as active; the % refers to the signal ratio)
Procedure, shortened: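 Beta-lactamase reporter under UAS control in GeneBLAzer FXR HEK 293T cells (5000/well) measured with LiveBLAzer FRET substrate after 2 h at room temperature. Compound exposure lasted 16 h at 37C.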

[7] = qHTS assay to identify small molecule antagonists of the farnesoid-X-receptor (FXR) signaling pathway - cell viability counter screen (AID 743221; active = well fitted cell-killing curve with a large enough effect in the repeat runs, not every such curve was filed as active; note: nearly all actives have a fitted effect of over 50% in size)
Procedure, shortened: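 Cytotoxicity counter screen run in the FXR-bla reporter wells: HEK 293T cells exposed to compound with 50 uM (final) chenodeoxycholic acid for 16 h, 37 C, then viability measured by CellTiter-Glo luminescence after 30 min, room temperature.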

[8] = target: Vitamin D3 receptor (Homo sapiens) (UniProt P11473); assay: qHTS assay to identify small molecule agonists of the vitamin D receptor (VDR) signaling pathway (AID 743222; calls by dose curve)
Procedure, shortened: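 VDR-bla cells plated 4 h at 37 C, then exposed to compounds for 16 h at 37 C. Beta-lactamase reporter activity measured by fluorescence after 2 h room-temperature loading with LiveBLAzer B/G FRET substrate.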

[9] = qHTS assay to identify small molecule agonists of the farnesoid-X-receptor (FXR) signaling pathway - cell viability counter screen (AID 743218); note: nearly all actives have a fitted effect of over 45% in size
Procedure, shortened: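 FXR-UAS-bla HEK 293T cells exposed to compounds for 16 h at 37C. Cytotoxicity read in the same wells by CellTiter-Glo luminescence after 30 min at room temperature, following the beta-lactamase FRET read.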

[10] = target: Vitamin D3 receptor (Homo sapiens) (UniProt P11473); assay: qHTS assay to identify small molecule antagonists of the vitamin D receptor (VDR) signaling pathway (AID 743223; active = well fitted inhibition curve with a large enough effect in the signal ratio in the repeat runs, not every such curve was filed as active; the % refers to the signal ratio)
Procedure, shortened: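 Antagonist mode: compound added to VDR-bla cells alongside agonist 1alpha,25-dihydroxyvitamin D3 (3 nM final), incubation 16 h at 37C. Read-out is LiveBLAzer FRET fluorescence, 2 h at room temperature.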
% is set by controls: 0 for no effect and ±100 for the full control effect.

Chain of Bile acid receptor (Homo sapiens) (Q96RI1 whole entry, looked up): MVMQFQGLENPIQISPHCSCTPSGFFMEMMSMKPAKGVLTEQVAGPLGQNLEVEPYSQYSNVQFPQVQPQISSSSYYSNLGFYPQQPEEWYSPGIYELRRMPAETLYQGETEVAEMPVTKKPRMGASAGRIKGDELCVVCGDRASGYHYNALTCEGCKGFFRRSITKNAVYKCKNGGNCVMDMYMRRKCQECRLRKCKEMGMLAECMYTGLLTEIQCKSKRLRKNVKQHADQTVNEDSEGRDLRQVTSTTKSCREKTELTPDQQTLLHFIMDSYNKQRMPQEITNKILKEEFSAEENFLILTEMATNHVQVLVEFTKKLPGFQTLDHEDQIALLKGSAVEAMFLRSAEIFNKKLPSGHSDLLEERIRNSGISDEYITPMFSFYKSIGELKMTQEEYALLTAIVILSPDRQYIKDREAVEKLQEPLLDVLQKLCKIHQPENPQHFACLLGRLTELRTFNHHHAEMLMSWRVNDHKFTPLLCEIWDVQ
Chain of Peroxisome proliferator-activated receptor delta (Homo sapiens) (Q03181 whole entry, looked up): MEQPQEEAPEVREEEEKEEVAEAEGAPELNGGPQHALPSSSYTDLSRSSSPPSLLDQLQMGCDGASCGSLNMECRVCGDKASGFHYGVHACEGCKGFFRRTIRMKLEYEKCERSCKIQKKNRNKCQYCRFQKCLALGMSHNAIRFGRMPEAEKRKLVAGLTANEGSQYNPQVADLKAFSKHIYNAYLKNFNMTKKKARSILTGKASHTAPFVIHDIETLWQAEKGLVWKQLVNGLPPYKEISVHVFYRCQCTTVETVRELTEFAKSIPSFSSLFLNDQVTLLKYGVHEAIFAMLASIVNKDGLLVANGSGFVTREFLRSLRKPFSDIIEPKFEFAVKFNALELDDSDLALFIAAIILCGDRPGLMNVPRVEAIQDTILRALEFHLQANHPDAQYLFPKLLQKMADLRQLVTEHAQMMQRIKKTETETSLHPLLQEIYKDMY
Chain of Vitamin D3 receptor (Homo sapiens) (P11473 whole entry, looked up): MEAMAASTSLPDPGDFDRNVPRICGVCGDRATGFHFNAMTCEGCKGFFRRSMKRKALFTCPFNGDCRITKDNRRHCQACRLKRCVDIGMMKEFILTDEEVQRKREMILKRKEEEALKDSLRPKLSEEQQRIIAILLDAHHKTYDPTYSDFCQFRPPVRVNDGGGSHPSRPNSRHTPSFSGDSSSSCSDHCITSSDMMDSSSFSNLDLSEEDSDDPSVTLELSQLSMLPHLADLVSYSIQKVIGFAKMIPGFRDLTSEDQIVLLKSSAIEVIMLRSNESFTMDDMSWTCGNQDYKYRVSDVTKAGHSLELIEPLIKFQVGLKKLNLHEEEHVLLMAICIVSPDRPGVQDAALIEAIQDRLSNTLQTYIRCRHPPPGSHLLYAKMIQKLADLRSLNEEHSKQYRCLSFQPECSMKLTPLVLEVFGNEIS

CCCCCCOC(=O)CCCCC(=O)OCCCCCC
inactive: Potency [1] | outcome [2] | Potency [3] | Potency [4] | outcome [5] | outcome [6] | Potency [7] | outcome [8]

N=c1nc(N2CCCCC2)cc(N)n1O
inactive: Potency [1] | outcome [2] | Potency [3] | Potency [4] | outcome [5] | Potency [9] | outcome [6] | Potency [7]

CCCCCSCCCCC
inactive: Potency [1] | outcome [2] | Potency [3] | Potency [4] | outcome [5] | Potency [9] | outcome [6] | Potency [7]

CCOC(C)(C)C
inactive: Potency [1] | outcome [2] | Potency [3] | Potency [4] | outcome [5] | Potency [9] | outcome [6] | Potency [7] | outcome [8] | outcome [10]

CO/N=C(/C(=O)N[C@@H]1C(=O)N2C(C(=O)OCOC(=O)C(C)(C)C)=C(C)CS[C@H]12)c1csc(N)n1
inactive: Potency [1] | outcome [2] | Potency [3] | Potency [4] | outcome [5] | Potency [9] | outcome [6] | Potency [7] | outcome [8]

CCO/C([O-])=N/c1c[n+](N2CCOCC2)no1
inactive: Potency [1] | outcome [2] | Potency [3] | Potency [4] | outcome [5] | Potency [9] | outcome [6] | Potency [7] | outcome [8] | outcome [10]

O=C(O)Cc1ccc(CCNS(=O)(=O)c2ccc(Cl)cc2)cc1
inactive: Potency [1] | outcome [2] | Potency [3] | Potency [4] | outcome [5] | Potency [9] | outcome [6] | Potency [7]

CC(=O)OCC(=O)[C@@]1(O)CCC2C3CCC4=CC(=O)CC[C@]4(C)C3[C@@H](O)C[C@@]21C (stereo not given in full)
inactive: Potency [1] | outcome [2] | Potency [3] | Potency [4] | outcome [5] | Potency [9] | outcome [6] | Potency [7] | outcome [8] | outcome [10]

Cn1cc(S(C)=O)c(=O)c2ccc(F)cc21 (stereo not given)
inactive: Potency [1] | outcome [2] | Potency [3] | Potency [4] | outcome [5] | Potency [9] | outcome [6] | Potency [7] | outcome [8] | outcome [10]

C=C(C)CS(=O)(=O)O
inactive: Potency [1] | outcome [2] | Potency [3] | Potency [4] | outcome [5] | Potency [9] | outcome [6]

C[N+](C)(C)CCCCCC[N+](C)(C)C
inactive: Potency [1] | outcome [2] | Potency [3] | Potency [4] | outcome [5] | Potency [9] | outcome [6] | Potency [7]

CCS(=O)(=O)c1ccc(OC)c(C(=O)OC)c1
inactive: Potency [1] | outcome [2] | Potency [3] | Potency [4] | outcome [5] | Potency [9] | outcome [6]

CC(=O)N(CC(O)CO)c1c(I)c(C(=O)NCCO)c(I)c(C(=O)NCC(O)CO)c1I (stereo not given)
inactive: Potency [1] | outcome [2] | Potency [3] | Potency [4] | outcome [5] | Potency [9] | outcome [6] | Potency [7] | outcome [8] | outcome [10]

CCCCCCCCCCCCCCCCC
inactive: Potency [1] | outcome [2] | Potency [3] | Potency [4] | outcome [5] | Potency [9] | outcome [6] | outcome [8] | outcome [10]

CCCCOCCOCCOCCCC
inactive: Potency [1] | outcome [2] | Potency [3] | Potency [4] | outcome [5] | Potency [9] | outcome [6] | Potency [7]

NCCCNCCSP(=O)(O)O
inactive: activity change, negative = cytotoxicity [1] 8.83% [at 13.2 µM] | activation [2] -0.031% [at 13.2 µM] | viability change, negative = cytotoxic [3] 1.09% [at 13.7 µM] | ratio activity, negative = inhibition [4] -0.162% [at 13.7 µM] | activity change, negative = inhibition [5] 5.47% [at 13.2 µM] | viability change, negative = cytotoxic [9] 7.81% [at 13.2 µM] | activation [6] 0.213% [at 13.2 µM] | activity change, negative = cytotoxicity [7] 2.46% [at 13.2 µM]

COC(=O)c1c(Cl)c(Cl)c(C(=O)OC)c(Cl)c1Cl
inactive: Potency [1] | outcome [2] | Potency [3] | Potency [4] | outcome [5] | Potency [9] | outcome [6] | outcome [8]

COCCCOCCCOC
inactive: Potency [1] | outcome [2] | Potency [3] | Potency [4] | outcome [5] | Potency [9] | outcome [6] | Potency [7] | outcome [8] | outcome [10]

CCC(C)S (stereo not given)
inactive: activity change, negative = cytotoxicity [1] 2.23% [at 2.7 µM] | activation [2] -4.14% [at 2.7 µM] | viability change, negative = cytotoxic [3] 4.88% [at 2.83 µM] | ratio activity, negative = inhibition [4] 5.9% [at 2.83 µM] | activity change, negative = inhibition [5] 3.24% [at 2.69 µM] | viability change, negative = cytotoxic [9] 7.12% [at 2.7 µM] | activation [6] -0.872% [at 2.7 µM] | activity change, negative = cytotoxicity [7] 5.23% [at 2.69 µM] | activation [8] 12.2% [at 2.71 µM] | activity change, negative = inhibition [10] 0.31% [at 3.11 µM]

O=c1n(CCO)c(=O)n(CCO)c(=O)n1CCO
inactive: Potency [1] | outcome [2] | Potency [3] | Potency [4] | outcome [5] | Potency [9] | outcome [6] | Potency [7] | outcome [8] | outcome [10]

CCOC(=O)CCC(C)=O
inactive: Potency [1] | outcome [2] | Potency [3] | Potency [4] | outcome [5] | Potency [9] | outcome [6] | outcome [8] | outcome [10]

CN1CC(=O)NC1=N
inactive: Potency [1] | outcome [2] | Potency [3] | Potency [4] | outcome [5] | Potency [9] | outcome [6] | outcome [8] | outcome [10]

CC(C)NC(=O)NC(C)C
inactive: Potency [1] | outcome [2] | Potency [3] | Potency [4] | outcome [5] | outcome [6] | Potency [7] | outcome [8] | outcome [10]

Nc1c[n+](N2CCOCC2)no1
inactive: Potency [1] | outcome [2] | Potency [3] | Potency [4] | outcome [5] | Potency [9] | outcome [6] | Potency [7]

CC(C)CNCC(C)C
inactive: Potency [1] | outcome [2] | Potency [3] | Potency [4] | outcome [5] | Potency [9] | outcome [6] | Potency [7] | outcome [8]

CC/C=C\CCOC(C)=O
inactive: Potency [1] | outcome [2] | Potency [3] | Potency [4] | outcome [5] | Potency [9] | outcome [6] | Potency [7] | outcome [8] | outcome [10]
